Data published in PubChem BioAssay AID2391 (Southern Research Specialized Biocontainment Screening …, 2010).
The campaign covered roughly 310,000 compounds. About 410 (0.13%) were called active. Roughly 2% stayed inconclusive and do not appear here. The rule behind the calls is not given here. These entries were drawn from the full list. Entries with a potency or affinity are not part of this list.

Test: RSV antiviral activity via CPE protection, HEp-2 cells, primary 10 µM value included (AID 2391)
Conditions: RSV-induced CPE inhibition, at 10 µM, stronger effect = higher value

CPE inhibition, inactive:
Cc1ccc(SCCOCCN2CCOCC2)cc1 -1.12%
CCc1nc(SCC(=O)N2CC(=O)Nc3ccccc32)c2c(C)c(C)sc2n1 0.22%
Cc1sc2nc(C(C)C)nc(SCC(=O)N3c4ccccc4CC3C)c2c1C (stereo not given) 16.1%
Cc1sc2nc(C3CC3)nc(SCC(=O)N3CCc4ccccc4C3)c2c1C 1.85%
Cc1sc2nc(C3CC3)nc(SCC(=O)N3CCCc4ccccc43)c2c1C 20.9%
COc1ccccc1N=Nc1nc(-c2ccccc2)c(-c2ccccc2)[nH]1 12.4%
CC(C)CNC(=O)COC(=O)CNC(=O)c1cc(Cl)cc([N+](=O)[O-])c1 1.69%
COC(=O)C1=C(C)N(c2ccccc2)/C(=C/c2ccco2)C1=O 0.77%
CCc1ccc(NCCC(=O)c2ccc(Br)cc2)cc1 0.86%
CCS(=O)(=O)N1CCCC(C(=O)Oc2ccc(Br)cc2)C1 (stereo not given) -0.04%
O=C(O)c1cccc(NC(=O)c2cn(-c3ccccc3)nc2-c2ccc([N+](=O)[O-])cc2)c1 19%
COc1cc(OC)cc(-c2oc(=O)c3cc(OC)c(OC)cc3c2/C=C/c2ccc(F)cc2)c1 3.91%
COc1ccc(-c2oc(=O)c3cc(OC)c(OC)cc3c2/C=C/c2ccc(F)cc2)cc1 5.33%
Cc1cc(N(C(=O)c2ccco2)C(C(=O)NC2CCCCC2)c2ccccc2)ccc1-n1cnnn1 (stereo not given) 0.41%
CCN(CC)c1ccc(NC(=O)C(C)C)cc1 0.56%
Cc1[nH]c(C)c(S(=O)(=O)N2CCN(c3cccc(Cl)c3)CC2)c1C(=O)N1CCCC1 0.18%
Cc1[nH]c(C)c(S(=O)(=O)N2CCN(c3ccccc3)CC2)c1C(=O)N1CCCCC1 0.61%
COc1cccc(N2CCN(S(=O)(=O)c3c(C)[nH]c(C)c3C(=O)N3CCCCC3)CC2)c1 1.56%
Cc1[nH]c(C)c(S(=O)(=O)N2CCN(c3cccc(C(F)(F)F)c3)CC2)c1C(=O)N1CCCC1 2.4%
Cc1nc(SCC(=O)NCc2ccco2)c2c(=O)n(C)c(=O)n(CC(C)C)c2n1 1.51%
O=c1c2c(n3cnnc3n1C1CCCCC1)-c1ccccc1CC21CCCCC1 3.08%
O=C(CCn1nnc2ccccc2c1=O)N[C@@H](Cc1ccccc1)C(=O)O 2%
COc1ccc(OC)c(CN2CCN(C(=O)c3ccco3)CC2)c1 0.83%
CC(C)(C)OC(=O)CN1C(=O)NC(Cc2c[nH]c3ccccc23)C1=O (stereo not given) -0.27%
CNC(=O)CN1C(=O)NC(Cc2c[nH]c3ccccc23)C1=O (stereo not given) 2.1%
CC1CN(C(=O)/C=C/c2ccc(SC(F)F)cc2)CC(C)O1 (stereo not given) 1.82%
Cc1occc1-c1nnc(SCC(N)=O)n1Cc1ccccc1 1%
COC(=O)c1cccnc1NC(=S)NC1CCCCC1 0.64%
CC(C)OC(=O)c1ccc(Cn2nnc3ccccc3c2=O)cc1 12.4%
Cc1ccc(O)c(NC(=S)NC(=O)CC(C)C)c1 0.23%
Cc1ccc(O)c(NC(=S)NC(=O)c2ccc(-c3ccc(Cl)cc3)o2)c1 -0.16%
CC(C)(C)c1ccc(C2C(C(=O)c3ccco3)=C(O)C(=O)N2CC2CCCO2)cc1 (stereo not given) 8.05%
Cc1cccc2nc(Cn3c(=O)n(CCC(=O)NCc4ccco4)c(=O)c4sccc43)cc(=O)n12 10.2%
O=C(CCCn1c(=O)c2sccc2n(CC(=O)NCc2ccco2)c1=O)NCc1ccco1 -0.82%
O=C(CCn1c(=O)c2ccccc2n(Cc2cc(=O)n3ccccc3n2)c1=O)NCc1ccco1 64%
Cc1ccccc1Cn1c(=O)n(CCCC(=O)NCc2ccco2)c(=O)c2sccc21 3.02%
O=C(C1=C[C@@H](c2coc3ccccc3c2=O)C[C@@H](OCc2ccc(CO)cc2)O1)N1CCN(Cc2ccc3c(c2)OCO3)CC1 4.77%
COC(=O)c1cc(S(=O)(=O)NCCc2cccc(C)c2)cn1C 0.96%
CC(C)(C)c1csc(NC(=O)Nc2ccccc2)n1 17.7%
COc1ccccc1CNC(=O)Cc1csc(NC(=O)Nc2ccccc2OC)n1 7.68%
O=C(CCCCCNC(=O)N1CCn2c1nc1ccccc12)N[C@@H](Cc1ccccc1)C(=O)O 0.73%
Cc1ccc2c(Cl)cc(Cl)c(OCC(=O)Nc3ccc(C)c(S(=O)(=O)N(C)C)c3)c2n1 1.79%
Cc1cccn2c(=O)c(/C=C(\C#N)C(=O)NCc3ccco3)c(N3CCC(C(N)=O)CC3)nc12 2.25%
Cc1cccn2c(=O)c(/C=C(\C#N)C(=O)NCc3ccco3)c(N3CCOCC3)nc12 1.08%
CNC(=O)/C(C#N)=C/c1c(N2CCN(c3ccccc3)CC2)nc2c(C)cccn2c1=O 14.9%
CCN1CCN(c2nc3c(C)cccn3c(=O)c2/C=C(\C#N)C(=O)NC)CC1 2.17%
COC(=O)[C@H](CCSC)NC(=O)NCCc1ccccc1F 0.16%
CC1CCN(Cc2c(C(=O)N/N=C/c3ccc(OC(C)C)cc3)nnn2-c2nonc2N)CC1 3%
COc1ccc(C2C3=C(CC(C)(C)CC3=O)N(C)C3=C2C(=O)CC(C)(C)C3)cc1OC 4.11%
COC(=O)C1=C(N)Oc2cc(C)n(CCCn3ccnc3)c(=O)c2C1c1cccc(Cl)c1 (stereo not given) 1.81%
COc1ccc(-c2cc(C(=O)N3CCN(c4ncccn4)CC3)c3ccccc3n2)c(OC)c1 0.07%
CCOc1ccc(-c2cc(C(=O)N/N=C(\C)c3cccnc3)c3ccccc3n2)c(OCC)c1 0.9%
O=C(N/N=C/c1ccc2c(c1)OCO2)c1cc(-c2ccccc2)nc2ccccc12 1.93%
O=C(N/N=C/c1ccc2c(c1)OCO2)c1cc(-c2ccccc2Cl)nc2ccccc12 4.7%
COc1ccc(-c2cc(C(=O)N3CCCCC3)c3ccccc3n2)cc1 0.19%
CCOc1ccc(-c2cc(C(=O)O)c3ccccc3n2)cc1 8.94%
COc1ccc(CN(C)CC(=O)Nc2ccccc2C(F)(F)F)c(OC)c1 0.3%
CCOC(=O)C1CCCN(C(=O)c2cccc(S(=O)(=O)N(C)c3ccc(C)cc3)c2)C1 (stereo not given) 0.68%
Cc1cccc(/C=N/NC(=O)c2cccc(NC(=O)c3ccccc3)c2)n1 1.75%
CC1(C)CC(=O)C=C(NNC(=O)c2ccc(N)cc2)C1 1.88%
O=C(CN(C(=O)c1csnn1)c1cccc2c1CCCC2)NCc1ccc(F)cc1 1.67%
CCOC(=O)c1c(CN2CCOCC2)oc2ccc(OC(C)=O)cc12 2.6%
COc1ccc(OCc2cc(C(=O)N3CCCC(CO)C3)no2)c2ccccc12 (stereo not given) 3.56%
CC1CC(C)(C)NC(=S)N1CC(=O)N1CCN(Cc2ccccc2)CC1 (stereo not given) -0.71%
Clc1ccc(OCc2nnc(-c3ccccc3Br)o2)cc1 11.5%
COc1ccc(-c2nc(CN3CCC(C(=O)N4CCc5ccccc54)CC3)c(C)o2)cc1OC 0.12%
O=C(O)CCC(=O)N1N=C(c2cccs2)CC1c1cn(-c2ccccc2)nc1-c1ccccc1 (stereo not given) 1.96%
COc1ccc(-c2nn(-c3ccccc3)cc2C2CC(c3cccs3)=NN2C(=O)CCCC(=O)O)cc1 (stereo not given) 6.41%
CCCCCCSc1cccc(-c2nc3ccc(Cl)cn3c2NCc2ccccc2)c1 -1.21%
O=C(CCSc1nnc2scc(-c3ccccc3)n12)Nc1nc(-c2ccccc2)ns1 9.19%
CCN(c1ccccc1)S(=O)(=O)c1cccc(C(=O)NCC(c2cccs2)N(C)C)c1 (stereo not given) -0.95%
CCOC(=O)C1=C(C)N=c2s/c(=C\c3ccc(OCC(=O)O)c(OC)c3)c(=O)n2C1c1ccc(OC)cc1 (stereo not given) 2.77%
CCOC(=O)C1=C(C)N=c2s/c(=C\c3ccc(OCC(=O)O)cc3)c(=O)n2C1c1ccc(Cl)cc1 (stereo not given) 18.1%
CC1CC(C)CN(S(=O)(=O)c2ccc(C(=O)OCC(=O)NCCN3C(=O)CSC3=O)cc2)C1 (stereo not given) 0.02%
Cc1nnc(SCC(=O)N(C2CCCCC2)C2CCS(=O)(=O)C2)n1N (stereo not given) -1.53%
O=C(CSc1nc2ccccc2o1)N1CCCC1 -0.37%
COC(=O)C1=C(C)N(CC2CC2)C(=O)N[C@H]1c1ccc(Br)cc1 27%
COC(=O)C1=C(C)N(Cc2ccco2)C(=O)N[C@@H]1c1cccc(C(F)(F)F)c1 4.06%
COC(=O)C1=C(C)N(Cc2ccco2)C(=O)N[C@@H]1c1ccccc1 2.19%
COC(=O)C1=C(C)N(Cc2ccco2)C(=O)N[C@@H]1c1ccc(Br)cc1 0.6%
COC(=O)C1=C(C)N(Cc2ccco2)C(=O)N[C@@H]1c1ccco1 0.83%
CCN1C(=O)N[C@@H](c2cccc(C(F)(F)F)c2)C(C(=O)OC)=C1C -0.08%
CCOCCOC(=O)C1=C(C)Nc2ccc(C)cc2S1 2.03%
CN(C(=O)COC(=O)c1cc(S(=O)(=O)N2CCOCC2)ccc1Cl)C1CCS(=O)(=O)C1 (stereo not given) -1.51%
CCn1nnnc1-c1ccc(OC)c(S(=O)(=O)Nc2ccc(C(=O)OC)cc2)c1 1.29%
